USP8 inh – human USP8 deubiquitinase inhibition | purified USP8, Ub-rhodamine cleavage fluorescence, 30 min | inhibition, % at 20 µM | 4.2% of 47,000 active | AID 1645853
USP17 inh – blocks human USP17 ubiquitin-rhodamine cleavage; purified USP17, Ub-rhodamine cleavage fluorescence, 3 h; 6.5% of 47,000 active; inhibition, % at 50 µM; A8MUK1
USP10 inh – blocks human USP10 ubiquitin-rhodamine cleavage; Q14694; purified USP10, Ub-rhodamine fluorescence, 60 min; inhibition, % at 20 µM; 1.1% of 47,000 active
USP28 inh – inhibitors of human USP28 deubiquitinase. 3% of 47,000 active. AID 1645857. inhibition, % at 25 µM. purified USP28, Ub-rhodamine cleavage fluorescence, 30 min. Q96RU2
USP30 block – inhibitors of human USP30 deubiquitinase | Q70CQ3 | inhibition, % at 25 µM | 5.3% of 47,000 active | purified USP30, Ub-rhodamine cleavage fluorescence
Active calls of the source: *; i = inactive; x = not tested or not shown. Shown are actives, neighbours in structure and some others; about 14% of the full set was active somewhere. Rule as the data show it: active = inhibition above about 30%; inactive = the rest.

SMILES	USP8 inh	USP17 inh	USP10 inh	USP28 inh	USP30 block
COC(=O)c1cc2c(ccn2C)n1Cc1ccc(F)cc1	52*	-15	-9	-72	-372
Nc1ncc(-c2ccc(F)cc2)c(C2CCCN(C(=O)c3ccn[nH]3)C2)n1 (centres undefined)	-1	-4	3	-9	-15
CCOC(=O)c1noc2ncnc(Nc3ccc4c(c3)OCO4)c12	69*	28	0	5	-18
CCc1cc(=O)n(CC(=O)Nc2cc(C)ccc2OC)c(N2CCOCC2)n1	14	36*	2	27	59*
CC(=O)c1ccc(OCCCC(=O)Nc2nc3c(C)cccc3s2)cc1	20	36*	2	14	17
COc1ccc(CNC(=O)Cn2cnc3c(c(C)c(C)n3-c3ccccc3)c2=O)cc1	0	30	2	19	36*
CCCCN1Cc2sc(NC(=O)Nc3ccccc3F)nc2C1=O	2	33*	0	0	1
Cc1cc(OCC(=O)Nc2ccccc2F)nc(N2CCCC(C)C2)n1 (centres undefined)	15	18	6	7	47*
CC(C)c1nnc2n1CCN(C(=O)c1cc(-c3ccccc3)n[nH]1)C2	4	10	-1	11	12
O=S(=O)(NC1CCCN(c2cc(N3CCCC3)ncn2)C1)C1CC1 (centres undefined)	1	0	3	-4	-6
CN1CC(=O)N(C2CCCNC2)Cc2c(NC3Cc4ccccc4C3)ncnc21 (centres undefined)	68*	29	0	29	19
COc1ccc(N2CCN(C(=O)c3nnn(-c4ccc(OC)cc4)n3)CC2)cc1	0	11	6	17	36*
Cc1cc(OCC(=O)Nc2ccc3c(c2)NC(=O)CO3)ccc1Cl	53*	10	45*	13	14
CCOC(=O)C1CCN(C(=O)c2cnc3scc(-c4ccc(C)cc4)n3c2=O)CC1	-8	-11	-2	-7	-14
Cc1cccc(CNC(=O)c2ccc(-c3nnc(-c4cccc(C)c4)o3)cc2)c1	10	82*	12	-2	7
Clc1ccc(OCc2nn[nH]n2)c(Cl)c1	-20	x	0	-10	0
O=C(c1cc(C2CC2)on1)N1CCN(Cc2ccccc2)CC1	0	-7	0	-8	-5
CC(=O)Nc1ccc(NC(=O)Cc2csc(COc3ccc(C)cc3)n2)cc1	5	52*	5	x	x
CCOc1ccc(-n2ccnc(SCC(=O)Nc3ccccc3F)c2=O)cc1	57*	28	16	13	32*
Cc1cc(C)c(C(=O)N2CCC(CC(=O)NCCN3CCCCC3C)CC2)[nH]1 (centres undefined)	-95	-155	-10	-178	i
COc1cccc(CC(=O)N2CCc3cc(-c4noc(C)n4)ccc32)c1	0	x	5	19	-7
O=S(=O)(NCc1cnn2ccccc12)c1ccc2ccccc2c1	11	11	-3	8	-4
O=C(CN1C(=O)CC(c2ccccc2)S(=O)(=O)c2ccccc21)Nc1ccc(F)cc1F (centres undefined)	-2	6	2	9	7
Cc1c(S(=O)(=O)NC2CCCCNC2=O)sc2ccc(Cl)cc12 (centres undefined)	1	51*	2	6	10
O=C(Cn1c(NCCO)nc2ccccc21)NCC1CCCO1 (centres undefined)	-19	6	0	4	3
O=C(NCCc1ccccn1)c1cc(-c2ccc(Br)cc2)n[nH]1	20	80*	6	12	34*
Cc1cccc(NC(=O)Cc2nnc3c(-c4nc(C5CC5)no4)cccn23)c1	83*	-180	2	-139	-432
CCC(=O)N1c2ccccc2CC1C(=O)NCCc1c[nH]c2ccc(C)cc12 (centres undefined)	-1	0	-1	-3	7
NCCCNC(=O)N1CCN(c2nc(-c3cccnc3)nc3ccccc23)CC1	-17	-7	5	10	7
CSc1ncccc1C(=O)Nc1ccnn1Cc1ccc(C)o1	14	11	0	9	13

Screening results (PubChem)
